Measurements reported in PubChem BioAssay (Tox21).
Several values for one entry are separate records, joined by “and”; a condition that tells them apart may be missing. Identical values can stand only once. Results filed as inconclusive are left out. Entries that show only a call come without a potency. More than one record can exist for a structure, and the calls need not agree. Activity calls are given as the source filed them. Unless noted, calls follow the shape of the dose curve; as a rule, active = well fitted curve in the direction sought with a large enough effect in the repeat runs; inconclusive = weak or mixed curves; inactive = no such curve, though single readings can be large; an effect the other way counts as inactive or inconclusive.

Columns and labels:
[1] = biological target: Acetylcholinesterase (Homo sapiens) (UniProt P22303); assay: Acetylcholinesterase (AChE) small molecule antagonists: enzyme-based qHTS assay with human liver microsomes (AID 1347399; calls by dose curve; also: nearly all actives have a fitted effect of over 60% in size); conditions: Potency: qHTS inhibition; outcome: qHTS inhibition
Summary of the method: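 Recombinant human AChE (50 mU/mL in the enzyme mix) and human liver microsomes (0.25 mg/mL final) were preincubated with compound and NADPH (0.25 mg/mL final) for 30 min at 37 C. Acetylthiocholine/DTNB was then added; thiocholine was read colorimetrically after 10 min at room temperature.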

[2] = biological target: Cytochrome P450 2D6 (Homo sapiens) (UniProt P10635); assay: Cytochrome P450 Family 2 Subfamily D Member 6 (CYP2D6) small molecule antagonists: luciferase reporter qHTS assay (AID 1671196); also: nearly all actives have a fitted effect of over 50% in size; also: potency is read from the fitted curve at half-maximal effect; as to activity change, negative = inhibition: series mostly up to about 120 µM
Summary of the method: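 CYP2D6 activity was followed as luminescence from its luciferin product after a 1 h NADPH-driven reaction at room temperature. Enzyme-substrate mix and compound were pre-incubated for 10 min, and the signal was read 20 min after adding detection reagent.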

[3] = biological target: Cytochrome P450 2C19 (Homo sapiens) (UniProt P33261); assay: Cytochrome P450 Family 2 Subfamily C Member 19 (CYP2C19) small molecule antagonists: luciferase reporter qHTS assay (AID 1671197); also: nearly all actives have a fitted effect of over 65% in size; also: potency is read from the fitted curve at half-maximal effect; as to activity change, negative = inhibition: series mostly up to about 120 µM
Summary of the method: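 Inhibition of CYP2C19 was scored from loss of luminescence in a P450-Glo proluciferin substrate assay, NADPH-started and run 1 h at 37C, with ketoconazole as positive control.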

[4] = biological target: Cytochrome P450 2C9 (Homo sapiens) (UniProt P11712); assay: Cytochrome P450 Family 2 Subfamily C Member 9 (CYP2C9) small molecule antagonists: luciferase reporter qHTS assay (AID 1671198); also: nearly all actives have a fitted effect of over 50% in size; also: potency is read from the fitted curve at half-maximal effect; as to activity change, negative = inhibition: series mostly up to about 120 µM
Summary of the method: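 P450-Glo proluciferin substrate with CYP2C9 enzyme; 10 min RT preincubation, then NADPH regeneration 1 h at 37C; luciferin detection reagent 20 min RT, luminescence in relative luminescence units.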

[5] = biological target: Cytochrome P450 1A2 (Homo sapiens) (UniProt P05177); assay: Cytochrome P450 Family 1 Subfamily A Member 2 (CYP1A2) small molecule antagonists: luciferase reporter qHTS assay (AID 1671199); also: nearly all actives have a fitted effect of over 50% in size; also: potency is read from the fitted curve at half-maximal effect; as to activity change, negative = inhibition: series mostly up to about 120 µM
Summary of the method: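 Luminescence from luciferin formed by CYP1A2 from a proluciferin substrate, read 20 min after detection reagent. Compound was pre-incubated 10 min with enzyme-substrate, and reaction started with NADPH regeneration solution for 1 h at room temperature; furafylline control.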

[6] = biological target: Voltage-gated inwardly rectifying potassium channel KCNH2 (Homo sapiens) (UniProt Q12809); assay: Human Ether-a-go-go-Related Gene (hERG) channel small molecule antagonists: fluorescence cell-based qHTS assay (AID 1671200); also: nearly all actives have a fitted effect of over 50% in size; also: potency is read from the fitted curve at half-maximal effect;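 as to activity change, negative = inhibition: hERG-expressing U2OS cells given a thallium stimulus after FluxOR II dye loading; series mostly up to about 77 µM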
Summary of the method: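 Kinetic two-minute fluorescence traces, sampled at 1 s, were collected following thallium stimulus of U2OS cells (1000 per well) that had been cultured overnight at 37 C and loaded with FluxOR II.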

[7] = biological target: Cytochrome P450 3A4 (Homo sapiens) (UniProt P08684); assay: Cytochrome P450 Family 3 Subfamily A Member 4 (CYP3A4) small molecule antagonists: luciferase reporter qHTS assay (AID 1671201); also: nearly all actives have a fitted effect of over 50% in size; also: potency is read from the fitted curve at half-maximal effect; as to activity change, negative = inhibition: series mostly up to about 120 µM
Summary of the method: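 Proluciferin-to-luciferin conversion by CYP3A4, NADPH-regenerated, 1 h RT; luminescence read as RLU. Ketoconazole as control.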

Chain of Cytochrome P450 1A2 (Homo sapiens) (P05177 whole entry, looked up): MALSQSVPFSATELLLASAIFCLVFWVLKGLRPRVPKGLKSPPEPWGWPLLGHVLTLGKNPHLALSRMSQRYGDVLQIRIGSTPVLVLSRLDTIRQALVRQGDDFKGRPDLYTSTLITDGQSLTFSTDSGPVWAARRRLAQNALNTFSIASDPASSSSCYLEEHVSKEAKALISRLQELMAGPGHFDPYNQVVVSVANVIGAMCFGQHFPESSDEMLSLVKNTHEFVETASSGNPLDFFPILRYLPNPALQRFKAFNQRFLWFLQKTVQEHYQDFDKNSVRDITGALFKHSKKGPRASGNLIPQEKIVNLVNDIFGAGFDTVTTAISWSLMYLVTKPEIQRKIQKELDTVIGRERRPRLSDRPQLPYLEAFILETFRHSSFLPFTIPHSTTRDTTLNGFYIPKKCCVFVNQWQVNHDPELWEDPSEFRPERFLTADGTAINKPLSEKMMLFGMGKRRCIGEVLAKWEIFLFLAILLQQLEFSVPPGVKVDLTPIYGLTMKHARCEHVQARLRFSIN
Chain of Voltage-gated inwardly rectifying potassium channel KCNH2 (Homo sapiens) (Q12809 whole entry, looked up): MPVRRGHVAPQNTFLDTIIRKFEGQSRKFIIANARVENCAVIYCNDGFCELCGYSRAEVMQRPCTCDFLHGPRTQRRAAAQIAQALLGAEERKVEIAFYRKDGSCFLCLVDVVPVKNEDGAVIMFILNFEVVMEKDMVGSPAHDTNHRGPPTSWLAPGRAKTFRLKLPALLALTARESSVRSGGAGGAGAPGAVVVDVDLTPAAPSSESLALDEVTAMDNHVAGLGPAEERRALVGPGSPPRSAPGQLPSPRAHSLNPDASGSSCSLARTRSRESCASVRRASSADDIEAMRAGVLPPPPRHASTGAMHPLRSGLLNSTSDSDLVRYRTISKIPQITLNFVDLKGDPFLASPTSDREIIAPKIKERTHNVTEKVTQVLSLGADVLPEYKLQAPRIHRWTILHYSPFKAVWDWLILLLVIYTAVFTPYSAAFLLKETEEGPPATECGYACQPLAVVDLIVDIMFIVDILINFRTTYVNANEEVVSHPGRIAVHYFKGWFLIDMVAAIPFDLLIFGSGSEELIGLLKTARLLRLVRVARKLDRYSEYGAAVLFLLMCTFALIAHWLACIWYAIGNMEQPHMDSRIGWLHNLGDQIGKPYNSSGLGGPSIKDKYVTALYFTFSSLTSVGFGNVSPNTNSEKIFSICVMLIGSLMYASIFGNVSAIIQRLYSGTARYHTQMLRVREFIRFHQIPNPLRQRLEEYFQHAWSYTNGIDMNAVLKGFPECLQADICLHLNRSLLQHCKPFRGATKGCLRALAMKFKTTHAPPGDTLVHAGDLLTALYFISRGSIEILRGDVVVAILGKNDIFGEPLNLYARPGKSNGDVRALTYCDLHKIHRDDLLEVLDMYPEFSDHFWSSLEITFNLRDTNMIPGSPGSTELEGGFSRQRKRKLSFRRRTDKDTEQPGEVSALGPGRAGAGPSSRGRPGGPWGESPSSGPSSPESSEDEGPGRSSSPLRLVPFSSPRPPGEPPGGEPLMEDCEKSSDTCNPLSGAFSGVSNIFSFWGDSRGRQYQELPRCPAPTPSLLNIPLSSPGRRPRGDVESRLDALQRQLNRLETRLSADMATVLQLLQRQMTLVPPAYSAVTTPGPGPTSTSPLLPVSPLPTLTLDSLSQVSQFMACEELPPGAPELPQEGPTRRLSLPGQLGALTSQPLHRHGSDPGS
Chain of Acetylcholinesterase (Homo sapiens) (P22303 whole entry, looked up): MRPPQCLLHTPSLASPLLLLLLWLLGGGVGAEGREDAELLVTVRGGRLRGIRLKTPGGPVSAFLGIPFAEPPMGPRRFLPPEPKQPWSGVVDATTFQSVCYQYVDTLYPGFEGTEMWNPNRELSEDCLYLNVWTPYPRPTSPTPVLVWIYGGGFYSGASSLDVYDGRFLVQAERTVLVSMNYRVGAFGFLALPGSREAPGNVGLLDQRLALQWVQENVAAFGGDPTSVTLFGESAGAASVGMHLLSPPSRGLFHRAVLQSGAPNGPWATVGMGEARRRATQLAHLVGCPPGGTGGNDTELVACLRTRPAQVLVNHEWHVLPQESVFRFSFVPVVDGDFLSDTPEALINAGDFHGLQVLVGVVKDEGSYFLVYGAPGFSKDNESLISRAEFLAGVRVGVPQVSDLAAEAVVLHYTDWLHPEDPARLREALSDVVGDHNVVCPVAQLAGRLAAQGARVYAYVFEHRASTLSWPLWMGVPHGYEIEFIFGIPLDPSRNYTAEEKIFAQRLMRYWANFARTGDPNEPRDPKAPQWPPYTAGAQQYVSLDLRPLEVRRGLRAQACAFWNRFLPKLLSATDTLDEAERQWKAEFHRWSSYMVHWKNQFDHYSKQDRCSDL
Chain of Cytochrome P450 3A4 (Homo sapiens) (P08684 whole entry, looked up): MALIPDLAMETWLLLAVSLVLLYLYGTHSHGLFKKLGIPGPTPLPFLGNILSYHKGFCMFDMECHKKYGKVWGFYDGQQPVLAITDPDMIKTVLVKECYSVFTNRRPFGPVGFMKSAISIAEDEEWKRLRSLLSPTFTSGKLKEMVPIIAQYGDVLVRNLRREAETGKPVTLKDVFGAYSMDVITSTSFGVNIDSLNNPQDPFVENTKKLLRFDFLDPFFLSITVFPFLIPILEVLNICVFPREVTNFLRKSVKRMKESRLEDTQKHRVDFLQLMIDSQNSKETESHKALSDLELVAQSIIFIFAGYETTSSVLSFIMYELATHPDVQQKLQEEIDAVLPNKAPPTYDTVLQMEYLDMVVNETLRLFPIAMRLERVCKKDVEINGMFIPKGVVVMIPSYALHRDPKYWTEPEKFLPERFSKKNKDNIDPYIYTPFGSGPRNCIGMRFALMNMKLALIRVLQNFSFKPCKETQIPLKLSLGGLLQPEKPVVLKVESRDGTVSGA
Chain of Cytochrome P450 2D6 (Homo sapiens) (P10635 whole entry, looked up): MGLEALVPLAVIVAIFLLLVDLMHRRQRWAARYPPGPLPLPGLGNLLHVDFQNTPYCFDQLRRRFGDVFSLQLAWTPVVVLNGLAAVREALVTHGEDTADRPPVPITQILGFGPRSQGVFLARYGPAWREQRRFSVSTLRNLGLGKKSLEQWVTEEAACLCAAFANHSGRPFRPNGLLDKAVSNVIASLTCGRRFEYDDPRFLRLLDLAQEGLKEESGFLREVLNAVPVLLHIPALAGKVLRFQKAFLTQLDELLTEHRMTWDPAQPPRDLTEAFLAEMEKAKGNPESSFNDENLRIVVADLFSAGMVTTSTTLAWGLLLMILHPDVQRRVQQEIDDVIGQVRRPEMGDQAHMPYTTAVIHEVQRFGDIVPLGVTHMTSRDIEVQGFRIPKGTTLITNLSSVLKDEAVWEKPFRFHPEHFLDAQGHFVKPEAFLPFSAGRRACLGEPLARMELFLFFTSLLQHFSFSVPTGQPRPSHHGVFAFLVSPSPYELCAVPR
Chain of Cytochrome P450 2C19 (Homo sapiens) (P33261 whole entry, looked up): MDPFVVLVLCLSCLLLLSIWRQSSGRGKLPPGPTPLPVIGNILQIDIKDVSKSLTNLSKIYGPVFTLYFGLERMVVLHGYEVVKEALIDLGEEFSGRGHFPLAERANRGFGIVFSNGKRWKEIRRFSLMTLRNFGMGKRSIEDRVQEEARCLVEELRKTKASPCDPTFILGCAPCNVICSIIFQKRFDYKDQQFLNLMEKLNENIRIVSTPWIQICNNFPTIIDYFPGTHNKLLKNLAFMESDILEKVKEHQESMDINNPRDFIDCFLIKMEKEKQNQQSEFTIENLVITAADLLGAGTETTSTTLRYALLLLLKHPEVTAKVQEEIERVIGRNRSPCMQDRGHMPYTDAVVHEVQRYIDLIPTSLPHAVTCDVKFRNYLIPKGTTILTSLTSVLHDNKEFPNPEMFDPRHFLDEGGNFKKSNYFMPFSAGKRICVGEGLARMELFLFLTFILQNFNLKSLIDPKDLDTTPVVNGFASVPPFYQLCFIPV
Chain of Cytochrome P450 2C9 (Homo sapiens) (P11712 whole entry, looked up): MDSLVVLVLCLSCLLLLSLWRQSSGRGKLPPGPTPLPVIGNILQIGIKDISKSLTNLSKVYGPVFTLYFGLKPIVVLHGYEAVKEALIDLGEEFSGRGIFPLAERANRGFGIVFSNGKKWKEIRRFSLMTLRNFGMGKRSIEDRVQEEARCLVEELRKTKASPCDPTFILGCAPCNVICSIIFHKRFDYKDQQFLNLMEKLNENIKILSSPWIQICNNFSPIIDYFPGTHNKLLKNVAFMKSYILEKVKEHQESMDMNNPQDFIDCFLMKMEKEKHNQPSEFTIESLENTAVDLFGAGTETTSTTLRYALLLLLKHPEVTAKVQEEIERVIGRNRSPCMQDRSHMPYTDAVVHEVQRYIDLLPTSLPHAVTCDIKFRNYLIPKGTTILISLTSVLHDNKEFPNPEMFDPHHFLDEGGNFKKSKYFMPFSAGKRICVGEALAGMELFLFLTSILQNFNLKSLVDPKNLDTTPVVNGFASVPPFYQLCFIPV

Compound	Potency [1]	Potency [2]	Potency [3]	Potency [4]	Potency [5]	Potency [6]	Potency [7]	activity change, negative = inhibition [1]	activity change, negative = inhibition [2]	activity change, negative = inhibition [3]	activity change, negative = inhibition [4]
CCCCC(CC)COC(=O)c1c(Br)c(Br)c(Br)c(Br)c1C(=O)OCC(CC)CCCC (centres undefined)	inactive	inactive	inactive	inactive	inactive	inactive	inactive				
OCCCl	inactive	inactive	inactive	inactive	inactive	inactive	inactive				
CCC1(CCC(C)C)C(=O)NC(=O)NC1=O	inactive										
Nc1c(Br)cc(Br)c2c1C(=O)c1ccccc1C2=O					0.168 µM (active)			0.243% [at 23.6 µM] (inactive)	0.314% [at 23.6 µM] (inactive)	-3.63% [at 23.6 µM] (inactive)	-2.78% [at 23.6 µM] (inactive)
c1ccc2sc(SNC3CCCCC3)nc2c1	inactive	19.8 µM (active) and 35.6 µM (active)	31.4 µM (active) and 22.4 µM (active)	31.4 µM (active) and 17.8 µM (active)	55.8 µM (active) and 35.6 µM (active)	inactive					
CCCCNC(=O)OCC#CI	inactive	31.6 µM (active) and 35.6 µM (active)	2.81 µM (active) and 2.52 µM (active)	5 µM (active) and 5.03 µM (active)	3.54 µM (active) and 5.64 µM (active)	inactive					
CCCCCCCCP(=O)(O)O	inactive	inactive	inactive	inactive							
C[N+](C)(C)CCOC(=O)C(O)(c1ccccc1)c1ccccc1	inactive	15.5 µM (active)	inactive	inactive	inactive	inactive					
O=C(Cc1ccccc1)OCCc1ccccc1	inactive	inactive	2.52 µM (active)	20 µM (active)	10 µM (active)	inactive	inactive				
C[Si](Cn1cncn1)(c1ccc(F)cc1)c1ccc(F)cc1	inactive	26 µM (active) and 31.7 µM (active)	58.3 nM (active) and 39.9 nM (active)	1.84 µM (active) and 2 µM (active)	32.8 µM (active) and 20 µM (active)	45.1 µM (active)	104 nM (active) and 126 nM (active)				
C=CCN1C[C@H](C)N([C@H](c2ccc(C(=O)N(CC)CC)cc2)c2cccc(OC)c2)C[C@H]1C	inactive	3.09 µM (active)	inactive	inactive	inactive	3.01 µM (active)					
CN1CC[C@]23c4c5ccc(O)c4O[C@H]2[C@@H](O)CC[C@H]3[C@H]1C5	inactive	44 µM (active)	inactive	inactive	inactive	inactive	inactive				
C[C@H](N)[C@H](O)c1ccc(O)c(O)c1	inactive	inactive	inactive	inactive	inactive	inactive	inactive				
CC(C)(c1ccccc1)c1cc(-n2nc3ccccc3n2)c(O)c(C(C)(C)c2ccccc2)c1	inactive	inactive	inactive	inactive		inactive	inactive				
CCOP(=O)(O)C(N)=O	inactive	inactive	inactive	inactive	inactive		inactive				
Cc1ccccc1	inactive	inactive	inactive	inactive	inactive		inactive				
CC[N+]1(CCOC(=O)C(O)(c2ccccc2)c2ccccc2)CCCCC1	inactive	0.977 µM (active)	inactive	inactive	inactive		inactive				
c1ccc2c(c1)sc1ccccc12	inactive	inactive	39.9 µM (active) and inactive	inactive	3.17 µM (active) and 2.57 µM (active)	inactive	inactive				
CC(C)(C)c1ccc(CCOc2ncnc3ccccc23)cc1	inactive	71 µM (active)	inactive	inactive	inactive	inactive	inactive				
CC(C)(C)N(NC(=O)c1ccc(Cl)cc1)C(=O)c1ccccc1	inactive	inactive	4.45 µM (active)	11.2 µM (active)	39.7 µM (active)	inactive	7.92 µM (active)				
CCCCCl	inactive	18.3 µM (active)	41 µM (active)		57.9 µM (active)						
CCC1(C2=NCCN2)Cc2ccccc2O1 (centres undefined)	inactive	15.5 µM (active)	inactive	inactive	inactive	inactive	inactive				
O=C(N/N=C/c1ccc([N+](=O)[O-])o1)c1cc([N+](=O)[O-])cc([N+](=O)[O-])c1O	inactive	inactive	inactive	30.9 µM (active)	inactive		inactive				
CN(C)C(=O)Nc1cccc(OC(=O)NC(C)(C)C)c1	inactive	inactive	inactive	inactive	39.9 µM (active)	inactive	inactive				
CC[N+]1(C)CCCC(OC(=O)C(O)(c2ccccc2)c2ccccc2)C1 (centres undefined)	inactive	2.75 µM (active)	inactive		inactive	inactive					
CCCC[N+](CCCC)(CCCC)CCCC	inactive	0.0089 µM (active)	inactive	inactive	inactive		inactive				
CC(C)(C#N)C(C)(C)C#N	inactive	inactive	inactive	inactive		inactive	inactive				
Nc1cccc2ccccc12	inactive	31.9 µM (active) and 31.7 µM (active)	16 µM (active) and 20 µM (active)	35.8 µM (active) and 50.2 µM (active)	10.1 µM (active) and 5.64 µM (active)	inactive	35.6 µM (active)				
